# Screening results as filed in PubChem.
# DT40 TDP1 CPT = qHTS for Inhibitors of human tyrosyl-DNA phosphodiesterase 1 (TDP1): qHTS in cells in presence of CPT; Potency, µM (doses to about 46.2 µM), for the others: at the top dose activity change, negative = growth inhibition, actives largely listed as inhibitors; 12% of 420,000 active; chicken DT40 Tdp1-/-;hTDP1 cells + 20 nM CPT, ATP luminescence, 48 h; AID 686979, 2013; note: % is set by controls: 0 for no effect and ±100 for the full control effect; nearly all actives have a fitted effect of over 55% in size
#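 Chicken DT40 Tdp1-/- cells stably complemented with human TDP1 were seeded at 400 cells/well in medium containing 20 nM camptothecin, exposed to pin-transferred compounds, and grown at 37 °C for at least 48 hr. Viability was read as ATP luminescence.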
# TDP1 block = qHTS Assay for Inhibitors of Tyrosyl-DNA Phosphodiesterase (TDP1) | recombinant TDP1, AlphaScreen DNA substrate cleavage | Potency, µM (doses to about 130 µM), without a hit: at the highest dose activity change, negative = inhibition, hits mostly inhibitors | 0.28% of 350,000 active | AID 485290, 2010; note: % is set by controls: 0 for no effect and ±100 for the full control effect; nearly all actives have a fitted effect of over 40% in size
#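 Tdp1 1 nM final; 15 min RT w/ cpd; substrate 15 nM, 5 min; beads 10 ug/ml, 10 min; AlphaScreen read. Neg ctrl: no enzyme.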
# ClpP mod = qHTS Assay for Activators of ClpP; 1.9% of 340,000 active; AID 651965, 2013; purified B. subtilis ClpP, FRET peptide cleavage, 20 min; ATP-dependent Clp protease proteolytic subunit (Bacillus subtilis (strain 168)), P80244; Potency, µM (series often up to 57.5 µM), for the others: top-dose activity change, negative = active; active = well fitted falling curve with a large enough effect; inconclusive = small, poorly fitted or top-dose-only effect; inactive = no such curve, though single readings can be large or run the other way; note: the source files actives as falling curves though it sought activators and does not explain the sign; nearly all actives have a fitted effect of over 65% in size
# Target sequence (P80244 whole entry, looked up): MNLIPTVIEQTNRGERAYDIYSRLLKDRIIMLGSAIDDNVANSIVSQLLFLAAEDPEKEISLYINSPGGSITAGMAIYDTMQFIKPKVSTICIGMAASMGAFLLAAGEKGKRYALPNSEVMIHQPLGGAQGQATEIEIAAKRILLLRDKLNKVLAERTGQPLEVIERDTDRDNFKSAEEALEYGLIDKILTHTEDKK
#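 FRET quenching reversal measured ClpP activation: 10 microg/mL B. subtilis ClpP at pH 8 with the FRET-FV decapeptide, read at 430 nm after 320 nm excitation. The 20-min minus 0-min signal was scaled between DMSO/no-enzyme wells and ADEP (5.8 microM final).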
# TDP1 cell noCPT = qHTS for Inhibitors of human tyrosyl-DNA phosphodiesterase 1 (TDP1): qHTS in cells in absence of CPT | AID 686978, 2013 | DT40 Tdp1-/- hTDP1 cells, no CPT, ATP luminescence, 48 h | Potency, µM (doses to about 46.2 µM), for the others: at the highest dose activity change, negative = growth inhibition, most hits filed as inhibitors | 15% of 420,000 active; note: % is set by controls: 0 for no effect and ±100 for the full control effect; nearly all actives have a fitted effect of over 55% in size
#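 Chicken DT40 Tdp1-/- cells stably complemented with human TDP1 were seeded at 400 cells/well with DMSO in place of 20 nM camptothecin. After compound pinning, cells grew at least 48 hr at 37 °C; viability read by CellTiter-Glo luminescence.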
# Starred values were filed as active, the others as inactive; ? = inconclusive; . = no result given; ! = a repeat was not active; [ ] = remark or other dose. This is a sample that favours compounds with a hit; in the whole collection about 17% have one here. Unless noted, calls come from the whole dose curve; as a rule, active = well fitted curve in the direction sought with a large enough effect; inconclusive = small, poorly fitted or top-dose-only effect, or another doubt; inactive = no such curve, though single readings can be large; an effect the other way counts as inactive or inconclusive. Potency is the fitted concentration of half-maximal effect.
SMILES,DT40 TDP1 CPT,TDP1 block,ClpP mod,TDP1 cell noCPT
COc1ccc(NC(=O)CCc2c(C)nn(-c3ccc(N4CCCC4)nn3)c2C)cc1Cl,?,6%,1%,16µM*
COC(=O)c1ccc(C(=O)OC)c(NC(=O)CN2CCC(C)CC2)c1,-21%,0%,.,?
COc1ccc(C(=O)/C=C/c2ccc(OC)c(CN3CCOCC3)c2)cc1,?,8%,-7%,23µM*
Cc1sc2nc(C3CC3)nc(N3CCN(S(=O)(=O)c4ccc(F)cc4)CC3)c2c1C,?,0%,1%,11µM*
O=C(O)/C=C\c1cn(-c2ccccc2)nc1-c1cc2ccccc2o1,0%,-2%,.,-6%
CN(C)c1ccc(CN(Cc2ccco2)C(=O)c2ccc(F)cc2)cc1,?,11%,1%,?
O=c1ccc(/C=C/c2ccccc2)nn1Cc1ccc(Cl)cc1Cl,?,0%,28µM*,?
Cc1ccc(NC(=S)/N=C(\N)Nc2nc(C)c3cc(C)ccc3n2)c(C)c1,21µM*,5%,?,12µM*
CN1CCN(C(=O)c2ccc3c(c2)N(Cc2ccccc2)CCS3)CC1,?,.,5%,?
COc1cccc(NC(=O)C2CCN(S(=O)(=O)c3c(C)noc3/C=C/c3cccs3)CC2)c1,?,0%,0%,13µM*
N#C/C(=C\Nc1ccc2cn[nH]c2c1)c1nc(-c2ccccc2)cs1,?,7%,?,16µM*
CCn1c(=O)c(C(=O)CN(C)Cc2cccc(OC)c2OC)c(N)n(Cc2ccccc2)c1=O,?,1%,1%,15µM*
COc1ccccc1Cc1c(-c2ccco2)nc2ccc(Cl)cn12,16µM*,.,5%,23µM*
CCOC(=O)c1cc(-c2ccccc2)n(-c2cccc(C(=O)Nc3ccc(OCC)cc3)c2)c1C,?,-8%,-12%,?
COc1ccc(Nc2c3c(nc4ccc(NC(=O)/C=C/c5cccc(OC)c5OC)cc24)CCCC3)cc1OC,2.3µM*,15%,-3%,4.6µM*
Cc1cc(C)c2c(=O)n(CC(=O)Nc3cccc(Cl)c3C)sc2n1,5.2µM*,-2%,-10%,3.7µM*
COc1ccc(CCNC(=O)CCCc2ccccc2)cc1,16%,.,.,7%
COc1cccc2sc(Nc3nc(-c4ccncc4)cs3)nc12,4.6µM*,5%,.,2.9µM*
CC1(C(=O)Nc2cccc3ccccc23)CCN1C(=O)Cc1ccc(Cl)cc1Cl (centres undefined),-105%,.,-1%,?
CN1OC[C@@H]2CN[C@H](c3cccc(-c4ccc(C#N)cc4)c3)C[C@@H]21,?,.,1%,?
Cc1ccnc(NS(=O)(=O)c2ccc(NC(=O)C(C)(C)Oc3ccc(Cl)cc3)cc2)n1,-15%,7%,-2%,1%
CC(C)N(Cc1ccccc1)C(=O)C1CCCN(c2ncnc3onc(-c4ccc(F)cc4)c23)C1 (centres undefined),7.3µM*,6%,-7%,5.2µM*
NS(=O)(=O)c1ccc(CCNCc2ccccc2OCc2ccc(Cl)cc2)cc1,23µM*,.,.,?
CC(C)C(=O)NC(c1ccco1)c1ccc2cccnc2c1O (centres undefined),3.3µM*,12%,-3%,4.6µM*
CCOC(=O)c1c(C)[nH]c(C2=NNC(=NC3CC3)SC2)c1C,?,4%,-10%,?
SMILES,DT40 TDP1 CPT,TDP1 block,ClpP mod,TDP1 cell noCPT
COc1ccc(-c2noc(CCC(=O)Nc3ccc4c(c3)OCCO4)n2)cc1,16µM*,0%,1%,15µM*
Cc1csc(NC(=O)c2cncc(Br)c2)n1,-22%,2%,1%,?
C=CCn1c(=O)c2c(nc(Br)n2Cc2ccccc2Cl)n(C)c1=O,18µM*,2%,1%,?
CCOC(=O)c1c(NC(=O)Cc2cccs2)sc(C(=O)N2CCCCC2)c1C,?,7%,0%,9.2µM*
Cc1cc(N2CCOCC2)nc2ccc(NC(=S)NCCC(C)C)cc12,18µM*,.,3%,21µM*
COc1ccc2[nH]c(C)c(CN3CCC(C)CC3)c(=O)c2c1,-14%,-2%,10µM*,-8%
Cc1ccc(N(CC(=O)N2CCN(c3cccc(Cl)c3)CC2)S(=O)(=O)c2c(C)noc2C)cc1,?,0%,-1%,?
Cc1ccccc1Oc1cc(NC(=O)CCCn2nc(C)c([N+](=O)[O-])c2C)cc([N+](=O)[O-])c1,?,3%,1%,?
COc1ccccc1CNc1ncccn1,23%,.,.,0%
Cc1cc(NC(=O)Nc2nnc(N3CCCCCC3)s2)ccc1Br,?,3%,1%,?
COc1ccc([N+](=O)[O-])cc1NCc1ccccc1C,-20%,-4%,0%,-27%
COc1cc(C(=O)N(Cc2cc3ccc(C)cc3nc2N(C)C)C2CC2)cc(OC)c1OC,15%[9.04 µM],.,.,?
CC(=O)c1ccc(NC(=O)Cn2nc(C(F)(F)F)c3c2CCC3)cc1,-17%,0%,1%,-24%
Cc1ccc(CO)cc1Nc1ncnc2onc(-c3ccc(F)cc3)c12,?,-3%,5%,?
CC1=NN(c2nc(-c3ccc(C)cc3)cs2)C(=O)C1N=Nc1cccc(O)c1 (centres undefined),?,2%,.,16µM*
Nc1nc2ccc(Cl)cc2cc1C(=O)NCc1ccc(Oc2ccccc2)cc1,0.65µM*,.,-11%,1.3µM*
COc1cc(NC(=O)NC(C)c2c(-n3cccc3)sc3c2CCN(C)C3)cc(OC)c1 (centres undefined),23µM*,8%,-1%,23µM*
COc1ccc(NC(=O)c2c(NCc3ccc(OC)c(OC)c3OC)sc3c2CCC3)c(OC)c1,13µM*,10%,1%,15µM*
CCOc1ccc(C(=O)NCC(c2ccc3c(c2)OCO3)N2CCN(C)CC2)cc1 (centres undefined),0%,4%,-5%,1%
CCOc1ccc(C2=CC(c3cccc(Br)c3)n3c(nc4ccccc43)N2)cc1Cl (centres undefined),?,9%,-3%,13µM*
Cc1noc(C)c1COc1ccccc1C(=O)NNC(=O)c1ccccc1F,-7%,1%,0%,3%
Oc1ccccc1-c1nnc2n1CCCCC2,12%,.,1%,-15%
CSc1ccccc1OCc1cc(C(=O)N[C@H]2CCCCNC2=O)no1,?,3%,-1%,-25%
COc1ccc(Nc2c3c(nc4nncn24)CCC3)cc1Cl,18µM*,5%,1%,21µM*
CCCCCCC(=O)N1C/C=C\C(c2ccc(OC)cc2)N(Cc2ccc(F)cc2)C(=O)C1 (centres undefined),?,6%,2%,23µM*
